Calls of active or inactive are those of the source.
What was measured:
[1] = system: Plasmodium falciparum Sir2 (PF13_0152, Sir2A); test: Plasmodium falciparum Sir2A binding compounds – biochemical, small-molecule microarray, 635 nm fluorescence, primary screen (AID 1098); conditions: fluorescence 635 nm, higher = more signal;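 note: score merges spot fluorescence intensity with its signal-to-noise ratio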
[2] = probe aDKK1 binding to arrayed compounds – biochemical, biotinylated probe, 635/667 nm fluorescence, primary screen (AID 1099); conditions: small-molecule microarray, higher = more signal;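 note: score merges 667nm spot fluorescence with signal to noise across triplicate slides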
[3] = probe aCHRDL2 binding to arrayed compounds – biochemical, biotinylated probe, 635/667 nm fluorescence, primary screen (AID 1100); conditions: small-molecule microarray, higher = more signal
[4] = change in splice reporter luminescence, either direction, cell-based, HEK293, spliceosome inhibition project, primary screen (AID 1101); conditions: HEK293 splicing luciferase reporter, 24 h, higher = more signal, called active from +8 up or from −8 down;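 note: HEK293 cells carrying a splicing-competent luciferase reporter gene; test concentration not given here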
[5] = biological target: Fibroblast growth factor 10 (Homo sapiens) (UniProt O15520); test: compounds binding fibroblast growth factor 10 – biochemical, small-molecule microarray, 635 nm fluorescence, primary screen (AID 1102); conditions: FGF10 binding, fluorescence 635 nm, higher = more signal
Fibroblast growth factor 10 (Homo sapiens), sequence (O15520 whole entry, looked up): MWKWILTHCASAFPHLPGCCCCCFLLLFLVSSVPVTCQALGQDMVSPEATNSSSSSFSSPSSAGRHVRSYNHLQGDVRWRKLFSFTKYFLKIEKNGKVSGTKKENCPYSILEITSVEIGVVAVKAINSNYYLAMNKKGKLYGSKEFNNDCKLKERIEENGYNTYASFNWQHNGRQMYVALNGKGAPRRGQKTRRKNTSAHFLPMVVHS

[6] = system: glycogen synthase kinase-3 (GSK3A per assay name; protocol says GSK3B); test: compounds binding glycogen synthase kinase-3 – biochemical, small-molecule microarray, 635 nm fluorescence, GSK3A, primary screen (AID 1103); conditions: fluorescence 635 nm, higher = more signal; note: the record names both GSK3A and GSK3B
[7] = biological target: Epidermal growth factor receptor (Homo sapiens) (UniProt P00533); test: compounds binding epidermal growth factor receptor – biochemical, small-molecule microarray, 635 nm fluorescence, primary screen (AID 1104); conditions: EGFR binding, higher = more signal;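 note: score merges 667 nm emission intensity with spot signal to noise over triplicate slides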
Epidermal growth factor receptor (Homo sapiens), sequence (P00533 whole entry, looked up): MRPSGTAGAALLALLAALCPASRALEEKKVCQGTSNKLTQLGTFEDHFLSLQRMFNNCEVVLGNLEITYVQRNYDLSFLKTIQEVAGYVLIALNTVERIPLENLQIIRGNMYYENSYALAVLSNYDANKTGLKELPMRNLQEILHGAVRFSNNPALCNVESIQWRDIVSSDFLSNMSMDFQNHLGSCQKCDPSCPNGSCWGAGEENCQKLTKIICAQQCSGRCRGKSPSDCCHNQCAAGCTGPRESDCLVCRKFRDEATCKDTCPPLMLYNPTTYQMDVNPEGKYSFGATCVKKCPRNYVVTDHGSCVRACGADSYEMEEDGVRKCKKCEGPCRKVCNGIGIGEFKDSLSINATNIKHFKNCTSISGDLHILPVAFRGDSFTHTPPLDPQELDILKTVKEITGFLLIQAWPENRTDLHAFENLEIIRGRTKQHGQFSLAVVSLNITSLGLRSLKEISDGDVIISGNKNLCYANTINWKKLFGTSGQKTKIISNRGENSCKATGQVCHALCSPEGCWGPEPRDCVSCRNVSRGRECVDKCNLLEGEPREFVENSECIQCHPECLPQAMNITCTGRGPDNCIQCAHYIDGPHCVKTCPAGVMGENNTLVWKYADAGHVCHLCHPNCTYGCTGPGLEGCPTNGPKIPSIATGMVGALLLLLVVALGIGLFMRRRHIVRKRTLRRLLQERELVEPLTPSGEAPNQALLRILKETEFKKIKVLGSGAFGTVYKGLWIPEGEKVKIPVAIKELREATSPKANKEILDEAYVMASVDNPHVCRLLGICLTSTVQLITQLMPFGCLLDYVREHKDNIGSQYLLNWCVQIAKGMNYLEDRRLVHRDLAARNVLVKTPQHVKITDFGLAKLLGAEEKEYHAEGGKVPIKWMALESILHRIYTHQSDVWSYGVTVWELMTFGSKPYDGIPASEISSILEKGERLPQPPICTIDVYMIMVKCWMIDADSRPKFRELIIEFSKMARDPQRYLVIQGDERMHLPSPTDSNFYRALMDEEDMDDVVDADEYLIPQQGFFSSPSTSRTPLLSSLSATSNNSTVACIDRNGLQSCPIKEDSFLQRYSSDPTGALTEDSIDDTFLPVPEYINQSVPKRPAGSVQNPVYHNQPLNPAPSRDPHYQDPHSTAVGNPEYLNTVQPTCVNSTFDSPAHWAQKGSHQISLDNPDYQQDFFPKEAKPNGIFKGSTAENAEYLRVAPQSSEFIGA

[8] = biological target: Follistatin-related protein 3 (Homo sapiens) (UniProt O95633); test: compounds binding follistatin-related protein 3 – biochemical, small-molecule microarray, 635 nm fluorescence, primary screen (AID 1105); conditions: FSTL3 binding, higher = more signal;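 note: score merges emission near 667 nm and signal to noise per printed spot across three slides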
Follistatin-related protein 3 (Homo sapiens), sequence (O95633 whole entry, looked up): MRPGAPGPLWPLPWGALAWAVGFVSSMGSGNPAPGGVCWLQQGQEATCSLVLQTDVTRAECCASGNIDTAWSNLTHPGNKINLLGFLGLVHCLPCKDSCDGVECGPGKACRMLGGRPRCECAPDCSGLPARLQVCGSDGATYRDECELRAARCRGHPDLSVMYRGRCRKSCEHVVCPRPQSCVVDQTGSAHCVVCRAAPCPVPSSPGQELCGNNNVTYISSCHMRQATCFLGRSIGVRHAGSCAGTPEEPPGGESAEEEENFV

[9] = biological target: Dickkopf-related protein 1 (Homo sapiens) (UniProt O94907); test: small molecules binding DKK1 protein – biochemical, small-molecule microarray, 635 nm fluorescence scan, primary screen (AID 1106); conditions: higher = more signal;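 note: score merges emission near 667 nm with signal to noise over three replicate slides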
Dickkopf-related protein 1 (Homo sapiens), sequence (O94907 whole entry, looked up): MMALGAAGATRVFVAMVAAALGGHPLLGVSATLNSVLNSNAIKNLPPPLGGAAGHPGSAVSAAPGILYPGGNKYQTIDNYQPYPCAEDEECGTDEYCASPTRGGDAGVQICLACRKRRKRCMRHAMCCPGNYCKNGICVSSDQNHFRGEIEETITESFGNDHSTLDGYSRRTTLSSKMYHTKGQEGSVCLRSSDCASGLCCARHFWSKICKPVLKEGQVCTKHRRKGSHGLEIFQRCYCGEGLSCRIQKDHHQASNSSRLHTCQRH

[10] = system: Inhibin beta A chain (activin A); test: small molecules binding activin A – biochemical, small-molecule microarray, 635 nm fluorescence scan, primary screen (AID 1107); conditions: INHBA, higher = more signal;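 note: mouse activin A protein probed at 4.33 µg/mL on printed slides; score merges bound-protein fluorescence near 667 nm with spot signal-to-noise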
[11] = system: Human papillomavirus type 1a protein E7 (residues 44-93); test: small molecules binding HPV E7 44-93 – biochemical, small-molecule microarray, residues 44-93, 635 nm fluorescence, primary screen (AID 1108); conditions: fluorescence 635 nm, higher = more signal;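 note: E7 fragment applied at 1 µg/mL in TBST for 1 h at 4 C; score combines spot fluorescence with its signal to noise ratio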
[12] = hepatitis C replication reporter changes, two-sided – Huh7 cells, luciferase reporter, HCV replication inhibitor project, primary screen (AID 1109); conditions: Huh7 HCV replicon luciferase reporter, 48 h; higher = more signal;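 note: huh7 hepatoma cells harbouring a luciferase neomycin HCV replicon reporter; luciferase luminescence as measure of HCV replicon replication; test concentration not given here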
[13] = biological target: Left-right determination factor 2 (Homo sapiens) (UniProt O00292); test: small molecules binding LEFTY2 protein – biochemical, small-molecule microarray, 635 nm fluorescence scan, primary screen (AID 1110); conditions: higher = more signal
Left-right determination factor 2 (Homo sapiens), sequence (O00292 whole entry, looked up): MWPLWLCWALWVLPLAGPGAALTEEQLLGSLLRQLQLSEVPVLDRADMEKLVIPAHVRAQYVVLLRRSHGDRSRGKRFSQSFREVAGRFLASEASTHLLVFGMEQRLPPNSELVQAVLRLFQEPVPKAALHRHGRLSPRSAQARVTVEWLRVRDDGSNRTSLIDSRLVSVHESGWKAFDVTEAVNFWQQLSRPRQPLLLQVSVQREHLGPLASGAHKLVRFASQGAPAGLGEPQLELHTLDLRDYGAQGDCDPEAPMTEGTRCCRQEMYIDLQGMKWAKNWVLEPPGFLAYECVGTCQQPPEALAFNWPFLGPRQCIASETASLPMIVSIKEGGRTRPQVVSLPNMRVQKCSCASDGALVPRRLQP

[14] = biological target: Calmodulin-1 (Homo sapiens) (UniProt P0DP23); test: small molecules binding calmodulin-1 with EGTA – biochemical, small-molecule microarray, Cy5-labelled CALM1, profiling panel (AID 1111); conditions: Cy5-CALM1 binding fluorescence, higher = more signal;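 note: labelled calmodulin applied in Tris saline Tween buffer holding calcium plus EGTA and DTT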
[15] = biological target: Calmodulin-1 (Homo sapiens) (UniProt P0DP23); test: small molecules binding Ca-loaded calmodulin-1 – biochemical, small-molecule microarray, Cy5-labelled CALM1, plus calcium, artefact control for SMM control-protein annotation, profiling panel (AID 1112); conditions: Cy5-CALM1 binding fluorescence, higher = more signal;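 note: score merges spot fluorescence with signal to noise from triplicate slides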
[16] = probe aWnt5a binding to arrayed compounds – biochemical, biotinylated probe, 635/667 nm fluorescence, primary screen (AID 1113); conditions: small-molecule microarray, higher = more signal;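 note: score merges 667 nm fluorescence intensity with signal-to-noise per printed feature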
[17] = probe aShh binding to arrayed compounds – biochemical, biotinylated probe, 635/667 nm fluorescence, primary screen (AID 1114); conditions: small-molecule microarray, higher = more signal;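 note: probe is biotin-labelled aShh protein from a stem cell growth factor screen; measures binding of labelled protein to compounds printed on the slide; score merges feature fluorescence at 667 nm with signal-to-noise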
[18] = probe aNog binding to arrayed compounds – biochemical, biotinylated probe, 635/667 nm fluorescence, primary screen (AID 1115); conditions: small-molecule microarray, higher = more signal;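 note: probe is biotinylated aNog protein used at 0.15 µg/mL for 1 h at 4 C; z-score combines 667 nm fluorescence of each spot with its signal to noise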
[19] = biological target: Torsin-1A-interacting protein 1 (Homo sapiens) (UniProt Q5JTV8); test: compound microarray binding of lysate hLAP1 – cell lysate, small-molecule microarray, COS7 lysate, 635/667 nm fluorescence, primary screen (AID 1116); conditions: 635 nm fluorescence, higher = more signal
Torsin-1A-interacting protein 1 (Homo sapiens), sequence (Q5JTV8 whole entry, looked up): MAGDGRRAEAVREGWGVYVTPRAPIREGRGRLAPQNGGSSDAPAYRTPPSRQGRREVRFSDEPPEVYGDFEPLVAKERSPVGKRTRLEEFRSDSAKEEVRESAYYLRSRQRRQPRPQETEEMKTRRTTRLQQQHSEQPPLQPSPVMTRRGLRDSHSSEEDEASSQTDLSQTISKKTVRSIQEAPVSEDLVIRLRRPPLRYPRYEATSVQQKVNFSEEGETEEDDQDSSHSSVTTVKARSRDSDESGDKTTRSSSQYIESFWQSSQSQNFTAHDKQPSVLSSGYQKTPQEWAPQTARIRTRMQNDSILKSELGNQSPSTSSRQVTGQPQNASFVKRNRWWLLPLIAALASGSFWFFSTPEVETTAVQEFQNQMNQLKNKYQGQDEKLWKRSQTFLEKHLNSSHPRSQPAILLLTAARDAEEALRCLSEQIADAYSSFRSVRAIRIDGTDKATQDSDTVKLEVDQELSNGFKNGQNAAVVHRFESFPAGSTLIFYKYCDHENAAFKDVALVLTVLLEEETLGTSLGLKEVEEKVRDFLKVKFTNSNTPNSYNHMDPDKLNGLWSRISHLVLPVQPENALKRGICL

[20] = biological target: Alpha-bungarotoxin (Bungarus multicinctus) (UniProt P60615); test: compounds binding labelled alpha-BTX control protein – biochemical, small-molecule microarray, Alexa647 label, 635/667 nm fluorescence, artefact control for SMM control protein annotation, profiling panel (AID 1117); conditions: alpha-BTX-A647 binding fluorescence, higher = more signal
Alpha-bungarotoxin (Bungarus multicinctus), sequence (P60615 whole entry, looked up): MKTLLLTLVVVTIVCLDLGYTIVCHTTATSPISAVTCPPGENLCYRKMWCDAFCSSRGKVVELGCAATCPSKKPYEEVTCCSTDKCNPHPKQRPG

SMILES | composite z-score [1] | composite z-score [2] | composite z-score [3] | z-score [4] | composite z-score [5] | composite z-score [6] | composite z-score [7] | composite z-score [8] | composite z-score [9] | composite z-score [10] | composite z-score [11] | z-score [12] | composite z-score [13] | composite z-score [14] | composite z-score [15] | composite z-score [16] | composite z-score [17] | composite z-score [18] | composite z-score [19] | composite z-score [20]
CCC(=O)[C@]12O[C@@]3([C@@H]4C(=O)OCC[C@@H]41)N(CC)C(C)=C(C(=O)OC)[C@@H](c1ccccc1)N3C2=O | -0.155 | -0.41 | -0.87 | -1.9 (inactive) | 0.162 | 0.0495 | 0.0064 | 0.599 | 0.817 | 1.7 | -0.933 | -0.206 | 0.594 | -0.42 | -0.382 | -0.147 | 0.227 | -0.131 | -0.303 | 0.175
CO[C@@H]1COC(=O)[C@@H]2CCCN2C(=O)CC=C[C@@H](C)[C@H](OC)COC(=O)[C@@H]2CCCN2C(=O)CC=C[C@H]1C | 1.29 | -0.875 | -1.33 | -0.481 (inactive) | 0.546 | 0.171 | 0.992 | 1.19 | 1.27 | 1.43 | -0.699 | 0.47 | 0.402 | -1.35 | -2.31 | -0.156 | -0.2 | -0.201 | -0.233 | -1.09
CCOC(=O)C[C@H]1[C@H](OC(=O)c2cc3ccccc3oc2=O)[C@@H](NC(=O)c2ccc3ccccc3c2)c2cc(OCCCO)ccc2N1C(=O)c1ccc2ccccc2n1 | 0.209 | 0.0447 | -0.19 | -0.017 (inactive) | 0.876 | 0.4 | 0.573 | 1.09 | 0.858 | 0.392 | -0.0309 | -1.15 | 0.57 | -0.0337 | -0.463 | 0.0554 | -0.138 | 0.193 | 0.529 | 0.992
C=CCC(OC(C)=O)[C@@H]1[C@@H](N(Cc2ccc(-c3ccccc3)cc2)C(=O)c2ccc(-c3ccccc3)cc2)c2cc(OCCCO)ccc2N1C(=O)Cc1ccc(OC)cc1 (stereo not given in full) | -0.322 | 0.0651 | 0.026 | -0.792 (inactive) | 0.035 | -0.0305 | -0.25 | 0.491 | -0.345 | 1.28 | 0.273 | -1.57 | 0.241 | 0.165 | 0.229 | 0.164 | 0.011 | 0.0921 | -0.209 | 0.265
O=C1C2C=CC(C(O)C(c3ccccc3)c3ccccc3)N(Nc3ccc([N+](=O)[O-])cc3)C2C(=O)N1c1ccccc1 (stereo not given) | 0.375 | 0.569 | 0.767 | 0.597 (inactive) | 1.04 | 1.32 | 0.66 | 0.955 | 0.331 | 0.814 | 1.46 | -0.871 | 0.737 | 0.858 | 0.808 | 0.122 | -0.0211 | 0.676 | 0.935 | 1.42
C[N+](C)(C)CCCCNC(=O)[C@@H]1C[C@@H]2C(=O)N3CCC[C@H]3C(=O)N2[C@@H]1c1cccc(OCCO)c1 | 0.577 | -0.222 | -0.0397 | 0.0434 (inactive) | 0.455 | 0.249 | 0.495 | 1.45 | 1.44 | 0.0648 | -0.745 | 0.0741 | 1.14 | -0.794 | 0.658 | -0.162 | -0.0626 | -0.0645 | 1.62 | 1.16
CO[C@H]1COC(=O)[C@H](Cc2ccccc2)NC(=O)CC=C[C@@H](C)[C@H](OC)COC(=O)CC=C[C@@H]1C | 0.143 | 0.077 | -0.473 | -0.875 (inactive) | 0.323 | 0.418 | 0.44 | 0.532 | 0.898 | -0.405 | 0.482 | 0.401 | 1.11 | -0.0075 | -0.61 | -0.134 | 0.0022 | -0.0682 | 0.311 | 0.426
CC(C)[Si]1(C(C)C)OCc2cc(C3CC3)nc(-c3ccccc3)c21 | 0.0305 | -0.294 | 0.525 | -2.27 (inactive) | -0.395 | -1.24 | -0.385 | -0.708 | -0.342 | 1.21 | -0.84 | -0.222 | -0.231 | -1.23 | -0.183 | -0.15 | -0.09 | -0.0841 | -0.694 | -0.249
COC(=O)Cn1c(C(=O)N2CCCC2)cc2c1C[C@H]1CN(C(=O)c3ccccc3)[C@@](Cc3ccc(OC)cc3)(C(=O)OC)[C@@H]21 | 0.41 | 1.37 | 1.1 | -1.76 (inactive) | 0.388 | 0.203 | 0.559 | 0.348 | -0.467 | 1.04 | 1.44 | -1.21 | -0.304 | 1.55 | 0.367 | 0.129 | 0.593 | 1.83 | 0.478 | 0.841
C[C@@H]1NC(=O)[C@H](Cc2ccccc2)NC(=O)[C@@]23C(=O)N[C@@H](Cc4ccccc4)C2[C@H](C)[C@@]2(C)O[C@H]2C3/C=C/C/C=C\CNC1=O (stereo not given in full) | 1.04 | -0.277 | -0.533 | -0.212 (inactive) | -0.356 | -1.48 | -0.202 | -0.0037 | 0.515 | 0.944 | -2.69 | -1.06 | -0.122 | -0.472 | -1.06 | -0.124 | -0.0474 | -0.238 | 0.0403 | -0.576
COCCOC(=O)N1C(=O)[C@@]2(c3cc(C#CCNC(N)=O)ccc31)[C@H](C(=O)N1CCCCCCC1)[C@H]1C(=O)O[C@H](c3ccccc3)[C@H](c3ccccc3)N1[C@@H]2c1ccccc1OCCO | 0.733 | 1.46 | 0.734 | -0.12 (inactive) | 0.718 | 0.205 | 0.79 | 1.22 | 0.485 | 1.33 | 1.32 | -2.1 | 1.09 | 0.886 | 0.632 | 0.193 | 0.46 | 0.878 | 0.845 | 0.48

— PubChem BioAssay
